In the library only some 2.5% were active in any assay of this set; here they are far more common.
Cruzain inh noDet = qHTS Assay for Promiscuous and Specific Inhibitors of Cruzain (without detergent); Cruzipain (Trypanosoma cruzi), P25779; purified cruzain, Z-FR-AMC fluorescence, no detergent; Potency, µM, inactives show max response, negative = inhibition, actives largely listed as inhibitors; 200,000 compounds, 2.3% hits; AID 1476, 2009;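 note: plate controls were enzyme without inhibitor for no effect and buffer without enzyme for full effect; nearly all actives have a fitted effect of over 40% in size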
Target sequence (P25779 123-467 limits assumed): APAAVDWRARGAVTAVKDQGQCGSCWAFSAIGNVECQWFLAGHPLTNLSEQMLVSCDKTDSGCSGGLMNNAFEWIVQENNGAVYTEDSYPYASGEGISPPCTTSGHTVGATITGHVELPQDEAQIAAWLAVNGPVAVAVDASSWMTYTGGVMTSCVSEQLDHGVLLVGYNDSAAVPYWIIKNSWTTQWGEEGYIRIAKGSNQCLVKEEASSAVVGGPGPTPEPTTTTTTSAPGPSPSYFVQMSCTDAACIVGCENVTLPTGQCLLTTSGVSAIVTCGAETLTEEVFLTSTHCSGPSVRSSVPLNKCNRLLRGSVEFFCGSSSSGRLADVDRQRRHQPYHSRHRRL
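Detergent-free condition (0.00005% Triton X-100) in acetate buffer pH 5.5 with DTT. 1.5 nM enzyme and compound were pre-mixed 15 min, then 2 uM Z-FR-AMC substrate added; reaction progress from fluorescence change between first and third reads (60 s).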
Cruzain inh Det = qHTS Assay for Promiscuous and Specific Inhibitors of Cruzain (with detergent); 200,000 compounds, 0.43% hits; Potency, µM, for inactives: max response, negative = inhibition, most hits filed as inhibitors; AID 1478, 2009; purified cruzain, Z-FR-AMC fluorescence, 0.01% Triton;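 note: plate controls were neutral wells for no effect and buffer without enzyme for full effect; nearly all actives have a fitted effect of over 40% in size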
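Z-FR-AMC hydrolysis (2 uM substrate) by cruzain (1.5 nM) monitored kinetically at ex 360/em 450 nm after 15 min room-temperature compound exposure; 0.01% Triton X-100, pH 5.5, 5 mM DTT.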
Papain inh = qHTS Assay for Inhibitors of Papain: Counterscreen for Cruzain Assay; 410 compounds, 41% hits; purified papain, Z-FR-AMC fluorescence cleavage; Potency, µM, without a hit: max response, negative = inhibition, usual class: inhibitors; shares compounds with Cruzain inh Det;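 note: 0% = no-compound wells and -100% = no-enzyme wells; nearly all actives have a fitted effect of over 35% in size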
Starred values were filed as active, the others as inactive. Calls come from the whole dose curve; as a rule, active = well fitted curve in the direction sought with a large enough effect; inconclusive = small, poorly fitted or top-dose-only effect, or another doubt; inactive = no such curve, though single readings can be large; an effect the other way counts as inactive or inconclusive. Potency is the fitted concentration of half-maximal effect.

`COc1ccc(C)cc1NC(=O)C(OC(=O)CNC(=O)c1cc(C)cc(C)c1)c1ccccc1` (centres undefined) gave Cruzain inh noDet 20µM* and Cruzain inh Det 8.9µM*.
For COCCNC(=O)C(OC(=O)c1cccs1)c1ccccc1 (centres undefined) the results were Cruzain inh noDet 12% and Cruzain inh Det 8%.
Screening CC(=O)OCc1ccc2c(c1)OCO2 returned Cruzain inh noDet -7% and Cruzain inh Det 3%.
O=c1[nH]c2cc(Cl)ccc2c(O)c1-c1cccc(Oc2ccccc2)c1 was read as Cruzain inh noDet 3.2µM* and Cruzain inh Det 5%.
COc1ccc(NC(=S)N(CCc2c(C)[nH]c3ccc(C)cc23)Cc2ccco2)cc1 was read as Cruzain inh noDet inconclusive and Cruzain inh Det -5%.
Screening O=C(O)c1ccc(NC(=O)c2cc3ccccc3o2)cc1 returned Cruzain inh noDet -5% and Cruzain inh Det -6%.
For COc1ccc(NS(=O)(=O)c2cc(NC(=O)c3ccco3)ccc2N2CCCC2)cc1 the results were Cruzain inh noDet inconclusive and Cruzain inh Det -6%.
Cc1ccccc1NC(=O)c1sc2nc3c(c(-c4ccco4)c2c1N)CCC3 was read as Cruzain inh noDet -27% and Cruzain inh Det -4%.
For C=CCn1c(O)c(C2=c3ccccc3=NC2=O)s/c1=N/c1nccs1 the results were Cruzain inh noDet 8% and Cruzain inh Det -5%.
For COc1cccc(-c2nn3c(-c4cc(C)[nH]n4)nnc3s2)c1 the results were Cruzain inh noDet 3%, Cruzain inh Det 2% and Papain inh 1%.
`Cc1cc(C)nc(N/N=C/C=C/c2ccccc2)n1` gave Cruzain inh noDet -3% and Cruzain inh Det -7%.
Screening Cc1ccc(Cn2c(SCC(=O)NCc3ccccc3)nc3ccsc3c2=O)cc1 returned Cruzain inh noDet 7% and Cruzain inh Det 1%.
Screening N[C@@H](Cc1cc(-c2ccc(Cl)cc2Cl)cc(CP(=O)(O)O)c1O)C(=O)O returned Cruzain inh noDet 0% and Cruzain inh Det 2%.
`c1cc2c3c(c1)ccc1cccc(c13)C2` gave Cruzain inh noDet -4% and Cruzain inh Det 3%.
Cc1ccc(NC(=O)Cn2c(C)cc(C)c(C#N)c2=O)cc1F was read as Cruzain inh noDet 3% and Cruzain inh Det -5%.
Screening O=C(O)CCN1C(=O)C(=C2CCCCCC2)SC1=S returned Cruzain inh noDet -2% and Cruzain inh Det -1%.
For COc1ccc(-c2cn3c(n2)sc2cc(C(=O)NCCc4ccccc4)ccc23)cc1 the results were Cruzain inh noDet inconclusive and Cruzain inh Det -4%.
For CCCCc1nn2c(=O)cc(COC(=O)c3ccc(NC(=O)CCc4ccccc4)cc3)nc2s1 the results were Cruzain inh noDet -10% and Cruzain inh Det 0%.
Screening O=C(NCCc1nc2ccccc2n1CCOc1cccc2ccccc12)C1CCCCC1 returned Papain inh 3%.
O=C(Nc1ccc2nc(-c3ccccc3)[nH]c2c1)c1ccco1 was read as Cruzain inh noDet -29% and Cruzain inh Det -2%.
For O=C(CNC(=O)C1CCCCC1)OCC(=O)c1ccc([N+](=O)[O-])cc1 the results were Papain inh 16µM*.
For Cc1cccc(-c2nnc3n2N=C(c2ccc(Br)cc2)CS3)c1 the results were Cruzain inh noDet -3% and Cruzain inh Det 3%.
`Cc1ccc(CN(Cc2cc3cc(C)ccc3[nH]c2=O)Cc2nnnn2Cc2ccccc2)cc1` gave Papain inh -12%.
Cc1oc(C)c2c(=O)cc(-c3ccc4c(c3)OCO4)cc(OC(=O)c3cccc(Cl)c3)c12 was read as Cruzain inh noDet inconclusive and Cruzain inh Det -4%.
For CCC(=O)Nc1ccccc1-c1nc2ccccc2n(CC(=O)c2ccc(Br)cc2)c1=O the results were Cruzain inh noDet -15% and Cruzain inh Det -3%.
`CCOC(=O)c1c(C)[nH]c(CCC(=O)Nc2cc(C)cc(C)c2)c1C` gave Cruzain inh noDet -21% and Cruzain inh Det -4%.
CCc1ccccc1N1CC(c2nc3ccccc3n2CCOc2ccc(Cl)c(C)c2)CC1=O (centres undefined) was read as Cruzain inh noDet -14% and Cruzain inh Det -8%.
`Cc1ccc(-c2csc(NC(=O)C3CCN(S(=O)(=O)c4cccs4)CC3)n2)cc1` gave Cruzain inh noDet inconclusive and Cruzain inh Det -4%.

From PubChem
